Hits are enriched below; roughly 2.4% of the tested compounds scored in any of these assays.
D2 PAM-1 = positive allosteric modulators of human D2 dopamine receptor | P14416 | actives 0.34% (n = 340,000) | HEK293 T-REx D2, calcium flux, EC20 dopamine potentiation | potentiation, % at 10 µM;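 active means potentiation over 3 SD above the plate norm, cut at about 30% in these data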; further: 0% is about no effect
Target sequence (P14416 whole entry, looked up): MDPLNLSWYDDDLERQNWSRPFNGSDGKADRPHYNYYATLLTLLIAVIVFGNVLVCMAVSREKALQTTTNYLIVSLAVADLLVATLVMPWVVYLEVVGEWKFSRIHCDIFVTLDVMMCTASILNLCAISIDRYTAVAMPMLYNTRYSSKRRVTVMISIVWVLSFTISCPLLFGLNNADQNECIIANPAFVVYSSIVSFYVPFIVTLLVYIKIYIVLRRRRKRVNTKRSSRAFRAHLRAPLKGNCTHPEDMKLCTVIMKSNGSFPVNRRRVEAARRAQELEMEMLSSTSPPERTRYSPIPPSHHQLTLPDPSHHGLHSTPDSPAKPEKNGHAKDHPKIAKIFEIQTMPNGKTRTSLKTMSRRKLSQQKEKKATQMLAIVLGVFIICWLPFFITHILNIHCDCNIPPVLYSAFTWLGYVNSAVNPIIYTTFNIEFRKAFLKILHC
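Tetracycline-induced HEK293 T-REx cells force-coupled to calcium signalling expressed D2; compounds were pin-added after a 10 s baseline, read kinetically 180 s, then an EC20 dopamine challenge followed with a further 180 s calcium read.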
D2 ag-1 = activates the human D2 dopamine receptor. P14416. DiscoveRx PathHunter D2 beta-arrestin, luminescence, 90 min; 100% = 57 uM dopamine signal. activation, % (concentration not given with the values). actives 0.084% (n = 360,000). AID 624465; in the data active means activation above about 40%; inconclusive means between about 15% and that limit
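DiscoveRx PathHunter D2 beta-arrestin cells (2,100/well) attached overnight, then compound-stimulated 90 min at 37 C in HBSS/10 mM HEPES/0.1% Tween-20 buffer; beta-galactosidase complementation read by luminescence after 1 h at ambient temperature. Dopamine 57 uM final (EC100) as control.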
D2 ag-2 = activates the human D2 dopamine receptor | AID 485358 | HEK293 T-REx D2 cells, calcium flux agonist mode | actives 0.53% (n = 340,000) | activation, % at 2 µM | P14416;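 active means activation over 3 SD above normal in the single-dose calcium agonist read, cut at about 30% in these data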; further: 0% is about no effect
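Tetracycline-induced HEK293 T-REx cells with force-coupled D2 receptor, plated overnight at 30 C, loaded with no-wash calcium dye. After a 10 s baseline, compound was pin-added and calcium flux read kinetically for 180 s; calcium rises flagged agonists.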
D2 antagonist = antagonizes the human D2 dopamine receptor. P14416. HEK293 TREx D2 cells, calcium flux, dopamine EC80. inhibition, % at 10 µM. actives 2% (n = 340,000); in the data active means inhibition above about 30%; inactive means below that, where a call was filed; further: 0% is about no effect
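Inhibition of EC80 dopamine-driven calcium flux, recorded kinetically, defines activity here; cells are a tetracycline-induced HEK293 T-REx line expressing force-coupled D2.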
D2 PAM-2 = potentiates the human D2 dopamine receptor allosterically | P14416 | AID 624464 | potentiation, % (no concentration beside the values) | actives 0.23% (n = 360,000) | DiscoveRx D2 beta-arrestin cells, luminescence, 90 min; 100% = 57 uM dopamine signal; in the data active means potentiation above about 50%; inconclusive means mostly about 30% to 49%
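PathHunter D2 cells, attached overnight at 37 deg C, received compound in DMSO plus dopamine at EC20 (50 nM final) for 90 min at 37 deg C. Beta-arrestin recruitment was read as luminescence after 1 h with detection reagent at ambient temperature.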
Active calls of the source: *.

`CCC(=O)N1CCCc2cc(S(=O)(=O)N3CCN(c4ncccn4)CC3)ccc21` gave D2 PAM-1 3.8, D2 ag-1 10.0, D2 ag-2 0.4, D2 antagonist 31.3* and D2 PAM-2 -5.4.
For O=S(=O)(c1ccccc1)N1CCCN(S(=O)(=O)c2ccccc2)CC1 the results were D2 PAM-1 -4.2, D2 ag-1 3.8, D2 ag-2 -0.4, D2 antagonist 3.0 and D2 PAM-2 -9.8.
Screening Cc1ccc(NC(=O)C(Cc2ccccc2)NS(=O)(=O)c2ccc3c(c2)c(=O)n(C)c(=O)n3C)c(C)c1 (configuration not stated) returned D2 PAM-1 -3.2 and D2 ag-2 0.7.
CN(C)c1ccc(C(=O)N2CCCC(N3CCN(Cc4ccc5c(c4)OCO5)CC3)C2)cc1 (configuration not stated) was read as D2 PAM-1 -22.6, D2 ag-1 -4.8, D2 ag-2 1.0, D2 antagonist 31.6* and D2 PAM-2 -43.9.
`COc1ccc(C(C)=O)cc1COC(=O)CSCC(=O)Nc1ccc(C)cc1` gave D2 PAM-1 -27.1, D2 ag-1 -4.0, D2 ag-2 -0.6, D2 antagonist 30.5* and D2 PAM-2 -30.8.
O=C(NCc1c(Cl)cccc1Cl)c1[nH]c(C(F)(F)F)nc1-c1ccccc1 was read as D2 ag-1 1.6 and D2 PAM-2 0.9.
COc1ccc(OC)c(NC(=O)Nc2ccc(Cl)cc2)c1 was read as D2 PAM-1 -25.5, D2 ag-1 -0.8, D2 ag-2 -2.3, D2 antagonist 46.5* and D2 PAM-2 -26.9.
Screening CCCN(CCC)C(=O)Cn1c(=O)n(-c2cccc(C(F)(F)F)c2)c(=O)c2c(C)c(C)sc21 returned D2 PAM-1 14.7 and D2 ag-2 -1.1.
`Cc1ccccc1CNC(=O)Nc1ccc2c(c1)N(C)C(=O)c1ccccc1S2` gave D2 PAM-1 2.2 and D2 ag-2 0.7.
For CSCC(C)N1CCC(n2nccc2NC(=O)c2ccc3c(c2)OCO3)CC1 (configuration not stated) the results were D2 PAM-1 -1.1, D2 ag-1 -3.1, D2 ag-2 0.1, D2 antagonist 58.3* and D2 PAM-2 -3.7.
`Cc1ccc(OCc2ccoc2C(=O)O)cc1C` gave D2 PAM-1 -4.6, D2 ag-1 -0.7, D2 ag-2 -0.8, D2 antagonist 30.2* and D2 PAM-2 -5.1.
For Cc1ccc(CCNC(=O)c2cc3c(=O)oc4ccccc4c3s2)cc1 the results were D2 PAM-1 16.5.
`CC1CCN(CC(=O)N2CCc3ccccc32)CC1` gave D2 PAM-1 -21.8, D2 ag-1 1.8, D2 ag-2 0.3, D2 antagonist 53.6* and D2 PAM-2 -10.7.
For O=C(c1ccc(Cn2c(=S)[nH]c3ccccc3c2=O)cc1)N1CCN(c2ccccn2)CC1 the results were D2 PAM-1 -5.7, D2 ag-1 3.0, D2 ag-2 0.1, D2 antagonist 32.8* and D2 PAM-2 -0.4.
CCc1ccccc1N(CC(=O)NC1CCCCC1)C(=O)CCCC(=O)Nc1ccccn1 was read as D2 PAM-1 -5.7, D2 ag-1 0.3, D2 ag-2 0.2, D2 antagonist -23.3 and D2 PAM-2 0.9.
Oc1ccccc1CN1CCCC(N2CCN(c3cccc(C(F)(F)F)c3)CC2)C1 (configuration not stated) was read as D2 PAM-1 -4.0, D2 ag-1 3.2, D2 ag-2 -0.4, D2 antagonist -15.5 and D2 PAM-2 -1.5.
For COc1cccc(CC(=O)Nc2sc3c(c2C(N)=O)CCCC3)c1 the results were D2 PAM-1 -8.9, D2 ag-1 1.7, D2 ag-2 -0.3, D2 antagonist 39.3* and D2 PAM-2 -1.0.
Cc1ccccc1C(=O)NCCCNC(=O)c1ccccn1 was read as D2 PAM-1 31.0*, D2 ag-1 -1.2, D2 ag-2 -1.7, D2 antagonist 1.7 and D2 PAM-2 0.0.
Screening O=C1C2C3C=CC(CC3)C2C(=O)N1c1ccc([N+](=O)[O-])cc1 (configuration not stated) returned D2 PAM-1 -1.6, D2 ag-1 1.3, D2 ag-2 0.6, D2 antagonist -13.5 and D2 PAM-2 -0.9.
For Nc1ccc(S(=O)(=O)c2cc(O)c3ccccc3c2O)cc1 the results were D2 ag-1 inconclusive and D2 PAM-2 51.3*.
Screening Cc1cc(C)c(-c2cc(C(F)(F)F)no2)c(=O)[nH]1 returned D2 PAM-1 -10.4, D2 ag-1 2.5, D2 ag-2 2.3, D2 antagonist 32.3* and D2 PAM-2 1.1.
`CCSc1nc2c([nH]c3ccccc32)c(=O)n1-c1ccc(F)cc1` gave D2 PAM-1 -7.8 and D2 ag-2 0.6.
`COc1ccc(CCNCC(=O)Nc2c(C)cc(C)cc2C)cc1OC` gave D2 PAM-1 7.5, D2 ag-1 6.0, D2 ag-2 -0.7, D2 antagonist 44.9* and D2 PAM-2 -2.6.
O=C(CCCN1CCN(c2ccccc2)CC1)c1ccc(F)cc1 was read as D2 ag-1 0.3 and D2 PAM-2 -21.5.
Cc1ccc(S(=O)(=O)N(C)C)cc1NC(=O)CCCNC(=O)c1ccc(Cl)cc1 was read as D2 PAM-1 -43.1, D2 ag-1 -2.0, D2 ag-2 -0.7, D2 antagonist 40.5* and D2 PAM-2 -20.3.
O=C1CCC(c2ccccc2)N1C(=O)c1cccnc1 (configuration not stated) was read as D2 PAM-1 37.9*, D2 ag-1 -0.4, D2 ag-2 -1.1, D2 antagonist -6.0 and D2 PAM-2 -4.3.
`CCc1nnc(NC(=O)CN2CCN(c3nc(-c4ccccc4)cs3)CC2)s1` gave D2 PAM-1 -0.6, D2 ag-1 2.7, D2 ag-2 -0.5, D2 antagonist 31.5* and D2 PAM-2 1.3.
`O=C(O)CCCC(=O)Nc1cccc(C(F)(F)F)c1` gave D2 PAM-1 -2.6, D2 ag-1 -1.4, D2 ag-2 0.1, D2 antagonist 11.8 and D2 PAM-2 -2.2.
O=C(c1ccc2c(c1)N(Cc1ccc(F)cc1)C(=O)c1ccccc1S2(=O)=O)N1CCC(Cc2ccccc2)CC1 was read as D2 PAM-1 6.8 and D2 ag-2 0.4.
For Cc1cc2c(n1-c1ccc(C(=O)NCc3ccccc3Cl)cc1)CCCC2 the results were D2 PAM-1 -8.0 and D2 ag-2 0.6.
For Cc1ccc(NC(=O)CNC2CCCCC2)cc1Cl the results were D2 PAM-1 10.4, D2 ag-1 -8.4, D2 ag-2 0.2, D2 antagonist 30.3* and D2 PAM-2 -6.1.
